Screening results (PubChem)
Compounds with a hit are over-represented: about 12% of the library has one in this group of screens.
PI5P4K alpha inh = inhibitors of human PI5P4K alpha; P48426; 1.2% of 330,000 active; max response, %; AID 652105; PI5P4Kalpha enzyme, ADP-Glo luminescence, 60 min; stronger effect = lower value; active = max response of -50% or lower; inconclusive = between -30% and -50%; inactive = -30% or higher; note: value at the top dose of about 77 µM
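Enzyme plus substrate dispensed, test compounds pinned in, then ATP (5 microM final) added. After 60 min at RT, ADP-Glo reagent 1 for 45 min and reagent 2 for 30 min preceded luminescence imaging.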
HP1b binding inh = blocks HP1-beta chromodomain binding to methylated histone tails. P83916. AlphaScreen HP1-beta / biotin-H3K9me3 peptide binding. Potency, µM (series often up to 114 µM), actives largely listed as inhibitors. 0.56% of 390,000 active; note: nearly all actives have a fitted effect of over 70% in size
Target sequence (P83916 whole entry, looked up): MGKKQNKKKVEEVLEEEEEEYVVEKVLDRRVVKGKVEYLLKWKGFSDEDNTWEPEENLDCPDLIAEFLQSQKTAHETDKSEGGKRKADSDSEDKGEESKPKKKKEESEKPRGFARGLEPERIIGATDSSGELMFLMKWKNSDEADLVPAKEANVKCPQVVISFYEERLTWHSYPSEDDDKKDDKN
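Compound inhibition of the preformed complex between 50 nM HP1-beta and 50 nM biotinylated H3K9me3 peptide was read by AlphaScreen. Buffer was PBS pH 7.4 with 0.01% Tween-20. Incubations ran 30 min at room temperature, with 10 ug/mL donor/acceptor beads.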
G9a inh = inhibitors of human histone lysine methyltransferase G9a. G9a H3K9 monomethylation, AlphaScreen, 2 h. Q96KQ7. Potency, µM (top dose mostly 102 µM), usual class: inhibitors. 8.8% of 350,000 active; note: nearly all actives have a fitted effect of over 75% in size
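Step 1: enzyme (final 20 nM) with compound, 15 min RT. Step 2: substrate peptide 500 nM and SAM 20 uM, 2 h RT. Step 3: anti-H3K9me1 antibody and AlphaScreen beads, 10 min, then plate read.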
BAZ2B inh = inhibitors of human BAZ2B bromodomain; AlphaScreen BAZ2B-H3K14Ac peptide displacement; Potency, µM (doses to about 114 µM), usual class: inhibitors; 4.4% of 360,000 active; note: nearly all actives have a fitted effect of over 60% in size
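BAZ2B (50 nM) with biotin-H3(5-23)K14Ac peptide (50 nM) in PBS pH 7.4, 0.01% Tween-20, preformed 30 min, then compound 30 min at room temperature; top concentration 110uM. AlphaScreen streptavidin donor/nickel chelate acceptor beads (10 ug/mL final), 20 min dark, signal read.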
PLK1 PBD inh = PLK1 (human) polo-box domain binding inhibition; P53350; Plk1 PBD binding of FITC phosphopeptide, fluorescence polarization; Potency, µM, actives largely listed as inhibitors; 2.8% of 360,000 active; AID 720504; note: series mostly up to about 57 µM; nearly all actives have a fitted effect of over 65% in size
Target sequence (P53350 whole entry, looked up, the tested form may be a part): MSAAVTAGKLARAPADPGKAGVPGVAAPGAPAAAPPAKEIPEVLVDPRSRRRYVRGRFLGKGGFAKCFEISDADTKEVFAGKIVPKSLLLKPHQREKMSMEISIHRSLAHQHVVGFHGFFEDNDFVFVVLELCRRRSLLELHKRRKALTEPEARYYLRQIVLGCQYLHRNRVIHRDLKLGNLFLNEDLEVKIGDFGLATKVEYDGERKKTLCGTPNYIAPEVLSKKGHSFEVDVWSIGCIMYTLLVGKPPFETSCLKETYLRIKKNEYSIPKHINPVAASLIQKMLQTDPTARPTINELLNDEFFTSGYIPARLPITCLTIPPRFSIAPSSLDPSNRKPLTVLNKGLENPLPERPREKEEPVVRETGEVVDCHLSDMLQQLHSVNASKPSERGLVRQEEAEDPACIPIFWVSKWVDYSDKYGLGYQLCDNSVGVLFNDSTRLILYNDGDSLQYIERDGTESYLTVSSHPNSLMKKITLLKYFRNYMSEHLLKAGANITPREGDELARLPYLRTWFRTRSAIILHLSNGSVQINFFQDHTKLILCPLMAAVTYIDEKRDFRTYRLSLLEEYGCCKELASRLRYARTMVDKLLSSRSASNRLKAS
JMJD2A Tudor = inhibitors of human JMJD2A Tudor domain. AlphaScreen JMJD2A-Tudor / H3K4me3 peptide binding. Potency, µM (doses to about 114 µM), most hits filed as inhibitors. 4.4% of 390,000 active. AID 504339; note: nearly all actives have a fitted effect of over 50% in size
Large screens that a line does not name were inactive; ! = not confirmed by another sample. Unless noted, calls come from the whole dose curve; as a rule, active = well fitted curve in the direction sought with a large enough effect; inconclusive = small, poorly fitted or top-dose-only effect, or another doubt; inactive = no such curve, though single readings can be large; an effect the other way counts as inactive or inconclusive.

O=C(Nc1ccc(-c2nnn(CC(=O)N3CCN(C(=O)c4ccco4)CC3)n2)cc1)c1ccc(F)cc1	G9a inh 56µM, BAZ2B inh 79µM
CC1=CC(=O)C(C(C)C)=C/C1=N/OC(=O)c1cccc([N+](=O)[O-])c1	PLK1 PBD inh 3.77µM (no result: PI5P4K alpha inh)
CCCCCC(=O)Nc1nc(C)c(-c2csc(Nc3ccc(Cl)cc3)n2)s1	BAZ2B inh inconclusive, JMJD2A Tudor inconclusive
Cc1[nH]c(-c2ccc(F)cc2)cc1C(=O)N1CCN(c2ccc(Cl)cc2)CC1	G9a inh inconclusive, BAZ2B inh inconclusive, JMJD2A Tudor inconclusive
Fc1cccc(CSc2ccc(-c3ccco3)nn2)c1	G9a inh inconclusive
S=c1[nH]nc(-c2ccc(Cl)cc2)n1-c1cccnc1	G9a inh 10µM, JMJD2A Tudor 8.9µM
CNc1nc(SCC(=O)Nc2ccccc2)nc(N2CCOCC2)n1	none
O=C(CCCN1C(=O)/C(=C\c2cccs2)SC1=S)Nc1ccc(O)cc1C(=O)O	PI5P4K alpha inh inconclusive, G9a inh inconclusive, BAZ2B inh inconclusive
Cc1ccc(S(=O)(=O)N2CCN(c3nc(-c4cncn4C)nc4ccccc34)CC2)cc1	JMJD2A Tudor inconclusive (no result: PI5P4K alpha inh, G9a inh, BAZ2B inh, PLK1 PBD inh)
Cc1nn(-c2ccccc2)c2c1C(c1ccc([N+](=O)[O-])cc1)C(C#N)=C(N)O2 (stereo not drawn)	G9a inh 50µM, BAZ2B inh inconclusive, PLK1 PBD inh inconclusive
COc1cc(C)c(NC(=S)NCCCN2CCOCC2)cc1OC	G9a inh 35.5µM, PLK1 PBD inh inconclusive
O=C(/C=C/c1ccco1)NCc1ccccn1	G9a inh 35µM, PLK1 PBD inh inconclusive
COc1ccc2ccc(=O)oc2c1CC(=O)C(C)C	none (no result: G9a inh, BAZ2B inh)
O=C(Nc1ccc(N2CCOCC2)c(C(=O)O)c1)c1ccco1	G9a inh 56µM (no result: PI5P4K alpha inh, HP1b binding inh, PLK1 PBD inh, JMJD2A Tudor)
CC(C)(C)c1ccc(C(=O)NNc2cc(Cl)cc(Cl)c2)cc1	G9a inh 22µM
CCOc1cc(/C=C2\COc3ccccc3C2=O)cc(Br)c1OCC(=O)N(C)C	G9a inh 39.8µM, BAZ2B inh inconclusive, JMJD2A Tudor inconclusive
CC(=O)c1ccc(N2CCN(C(=O)C3(S(=O)(=O)c4ccc(Cl)cc4)CC3)CC2)cc1	BAZ2B inh inconclusive (no result: PI5P4K alpha inh)
Cc1ccc(C(=O)N/C(=C\c2cn(S(=O)(=O)N(C)C)c3ccccc23)C(=O)NCCCn2ccnc2)cc1	HP1b binding inh 50µM!, BAZ2B inh inconclusive, PLK1 PBD inh 30µM, JMJD2A Tudor inconclusive
CNC(=O)C1CC(=O)N(c2ccc(OCC(=O)Nc3ccc(F)cc3)cc2)C1 (stereo not drawn)	PI5P4K alpha inh inconclusive, PLK1 PBD inh 27µM (no result: G9a inh, BAZ2B inh)
CC(O)CNc1nc2sc3c(c2c(=O)n1Cc1ccco1)CCCCC3 (stereo not drawn)	none (no result: G9a inh)
Cn1cccc1/C=N/N1CCN(Cc2ccc(Cl)cc2)CC1	HP1b binding inh 39.8µM, G9a inh 39.8µM, BAZ2B inh 31.6µM, JMJD2A Tudor 50.1µM
CCOc1ccc(S(=O)(=O)NCCC(=O)N2CC=C(c3ccccc3)CC2)cc1	none
CCNc1nc(CC)nc2c1oc1ccccc12	BAZ2B inh inconclusive (no result: PI5P4K alpha inh)
COc1ccc(S(=O)(=O)N2CCN(Cc3cccc([N+](=O)[O-])c3)CC2)cc1	HP1b binding inh inconclusive, JMJD2A Tudor 20µM (no result: G9a inh, BAZ2B inh)
CCCCCN1C(C(=O)c2ccccc2)=C(OC(=O)CC)c2ccccc2S1(=O)=O	JMJD2A Tudor inconclusive (no result: PI5P4K alpha inh, PLK1 PBD inh)
Cc1cc(OC(C)C(=O)NCc2ccncc2)c2c(C)c(C)c(=O)oc2c1 (stereo not drawn)	PLK1 PBD inh 12µM, JMJD2A Tudor inconclusive
COc1cc([N+](=O)[O-])c2ncsc2c1	none
COc1cc(/C=C(/C#N)C(=O)c2c(C)[nH]c3ccccc23)ccc1OCC#N	HP1b binding inh inconclusive, G9a inh inconclusive, BAZ2B inh inconclusive, JMJD2A Tudor inconclusive
COc1cccc(C(C)NC(=O)Cc2cccs2)c1 (stereo not drawn)	PLK1 PBD inh 21µM, JMJD2A Tudor inconclusive
S=c1[nH]nc(-c2ccc(Br)cc2)n1-c1ccc2c(c1)OCCO2	G9a inh 1.58µM, BAZ2B inh inconclusive, PLK1 PBD inh inconclusive, JMJD2A Tudor 70.8µM
O=[N+]([O-])c1cc(F)cc(F)c1Nc1ccc(F)cc1	HP1b binding inh inconclusive, JMJD2A Tudor 35µM (no result: G9a inh, BAZ2B inh)
Cc1ccc(C2(C(F)(F)F)NC(=O)N3N=C4CCCCCN4C3=C2C#N)cc1 (stereo not drawn)	none
O=C1NC(=S)S/C1=C\c1ccc(SCc2ccco2)o1	PI5P4K alpha inh -99, HP1b binding inh 11µM, G9a inh 10µM, BAZ2B inh 18µM, PLK1 PBD inh 3µM, JMJD2A Tudor 6.3µM
O=C(/C=C/c1ccco1)N1CCN(c2ccccc2)CC1	G9a inh inconclusive
CC1CCc2[nH]c3ccc(C(=O)Nc4ccc(C(=O)N(C)C)cc4)cc3c2C1 (stereo not drawn)	none (no result: G9a inh)
COCCn1c(=O)cnc2cnc(Oc3ccc(OC)cc3)nc21	none (no result: PI5P4K alpha inh, HP1b binding inh, BAZ2B inh, PLK1 PBD inh, JMJD2A Tudor)
COc1ccc(-c2nnc3ccc(SCC(=O)N4CCOCC4)nn23)cc1	G9a inh 22µM
O=S(=O)(NC1CC1)c1ccc(S(=O)(=O)N(Cc2ccccn2)C2CCCC2)cc1	none (no result: PI5P4K alpha inh)
N#CC1=C(N)SC(N)=C(C#N)C1c1ccnc2ccccc12	PI5P4K alpha inh -74.3, G9a inh 2.51µM, BAZ2B inh inconclusive, PLK1 PBD inh inconclusive, JMJD2A Tudor 56.2µM
O=C(O)C1C2C=CC(CC2)C1C(=O)O (stereo not drawn)	HP1b binding inh 79.4µM, G9a inh 44.7µM, BAZ2B inh 50.1µM, PLK1 PBD inh inconclusive
COC(=O)c1ccc(CSc2nc3c(cnn3-c3ccc(C)c(C)c3)c(=O)[nH]2)o1	PLK1 PBD inh 26.7µM, JMJD2A Tudor 50.1µM
Cc1cccc(C)c1NC(=O)C(c1ccc(C#N)cc1)n1c(=O)c(-c2ccccc2)nc2ccccc21 (stereo not drawn)	none (no result: HP1b binding inh, G9a inh, BAZ2B inh, JMJD2A Tudor)
COc1cc(C(=O)Nc2ccc(N3CCN(C(=O)c4ccc(C)cc4)CC3)cc2)cc(OC)c1OC	none (no result: G9a inh)
C=CCn1c(O)c(N=NC(=S)Nc2ccccc2F)c2ccccc21	HP1b binding inh inconclusive, G9a inh 11.2µM, BAZ2B inh inconclusive, JMJD2A Tudor 10µM
Cc1cccc(-n2c(-c3ccccc3)cn3c4c(=O)[nH]c(=O)n(C)c4nc23)c1	none (no result: PI5P4K alpha inh, PLK1 PBD inh)
CC(C)(C)NC(=O)C(C1CC1)n1c(=O)c(-c2ccco2)nc2ccccc21 (stereo not drawn)	PI5P4K alpha inh -63 (no result: HP1b binding inh, G9a inh, BAZ2B inh, JMJD2A Tudor)
Cc1ccc(NC(=O)Cn2nnc(C(=O)NCc3ccc4c(c3)OCO4)c2N)cc1Cl	none (no result: PI5P4K alpha inh, PLK1 PBD inh)
Cc1cc(N2CCN(C)CC2)nc(-c2ccccc2O)n1	none
COc1ccc(S(=O)(=O)NCC(c2ccco2)S(=O)(=O)c2cccs2)cc1F (stereo not drawn)	none (no result: PI5P4K alpha inh, PLK1 PBD inh)
CCOC(=O)c1c(-c2ccc(C)o2)csc1NC(=O)CN1CCC(C(N)=O)CC1	HP1b binding inh inconclusive, G9a inh 45µM, BAZ2B inh inconclusive
